Test results as given in PubChem BioAssay (EPA / NIEHS).
Several values for one entry are separate records, joined by “and”; a condition that tells them apart may be missing. Identical values can stand only once. Records with an inconclusive call do not appear. Some compounds were tested as several samples or in several runs, with calls that do not always agree. Activity calls are given as the source filed them. Rule for the calls: active = hit-call score of the fitted dose curve at least 0.9, where 1 is the maximum; inconclusive = response in the unintended direction; inactive = score below 0.9.

Tests used:
[1] = TOX21_p53_BLA_p2_viability: Viability Assessment in the Tox21 HCT-116 p53 Agonism Beta-lactamase Assay, Phase 2 (AID 2283591);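 note: compound exposure lasted 16 h at 37 °C; actives lower the ATP signal meaning cytotoxicity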
How it was run: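 HCT116 p53-bla cells, 4000/well, dosed after 5 h plating (217-fold dilution of DMSO stocks) and incubated 16 h at 37C. Viability taken as cellular ATP by CellTiter-Glo luminescence after 30 min RT; signal loss marks cytotoxicity.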

[2] = target: Cellular tumor antigen p53 (Homo sapiens) (UniProt P04637); test: TOX21_p53_BLA_p2_ratio: Tox21 HCT-116 p53 Agonism Beta-lactamase Assay, Ratio, Phase 2 (AID 2283592)
How it was run: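 Ratio endpoint: beta-lactamase cleavage of CCF4-AM, blue (460 nm) over green (530 nm). HCT116 reporter line; 16 h treatment, 37C; substrate 2 h RT.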

[3] = TOX21_p53_BLA_p3_viability: Viability Assessment in the Tox21 HCT-116 p53 Agonism Beta-lactamase Assay, Phase 3 (AID 2283593);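 note: cells exposed to compound for 16 h before reading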
How it was run: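 HCT116 cells, 4000/well, dosed 5 h after plating by pin transfer (217-fold dilution from DMSO stock) and incubated 16 h at 37C, 5% CO2. Viability read as ATP luminescence with CellTiter-Glo after 30 min at room temperature.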

[4] = target: Cellular tumor antigen p53 (Homo sapiens) (UniProt P04637); test: TOX21_p53_BLA_p3_ratio: Tox21 HCT-116 p53 Agonism Beta-lactamase Assay, Ratio, Phase 3 (AID 2283596)
How it was run: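 Cells were seeded at 4000/well, rested 5 h at 37C, then dosed with DMSO compound solutions (217-fold dilution) for 16 h. CCF4-AM substrate was loaded for 2 h at room temperature, and the 460/530 nm emission ratio was fitted for gain of signal versus DMSO.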

[5] = TOX21_p53_BLA_p4_viability: Viability Assessment in the Tox21 HCT-116 p53 Agonism Beta-lactamase Assay, Phase 4 (AID 2283597);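 note: hits lower the luminescence signal meaning cytotoxicity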
How it was run: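 Cytotoxicity was inferred from loss of CellTiter-Glo luminescence. HCT116 cells had been dosed with compounds after 5 h plating, incubated 16 h at 37C and 5% CO2, and exposed to the CCF4-AM substrate for 2 h.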

[6] = target: Cellular tumor antigen p53 (Homo sapiens) (UniProt P04637); test: TOX21_p53_BLA_p5_ratio: Tox21 HCT-116 p53 Agonism Beta-lactamase Assay, Ratio, Phase 5 (AID 2283599)
How it was run: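 HCT-116 p53-bla cells (4000/well) plated 5 h, dosed with compound (217-fold DMSO dilution) for 16 h at 37 C; CCF4-AM substrate 2 h at room temperature. Activity is the 460/530 nm emission ratio (405 nm excitation), fitted in gain-of-signal direction versus DMSO.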

[7] = TOX21_p53_BLA_p5_viability: Viability Assessment in the Tox21 HCT-116 p53 Agonism Beta-lactamase Assay, Phase 5 (AID 2283600)
How it was run: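 Luciferase-coupled ATP quantitation of cells treated for 16 h (37C, 5% CO2) with test chemicals delivered in DMSO via a 217-fold dilution; 4000 cells/well; reagent incubated 30 min at room temperature before luminescence reading.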

[8] = target: Cellular tumor antigen p53 (Homo sapiens) (UniProt P04637); test: TOX21_p53_BLA_p4_ratio: Tox21 HCT-116 p53 Agonism Beta-lactamase Assay, Ratio, Phase 4 (AID 2283601)
How it was run: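 HCT-116 p53 beta-lactamase reporter cells (4000/well) preincubated 5 h, then compound (217-fold dilution of DMSO stock) for 16 h at 37C. CCF4-AM substrate added 2 h at room temperature; 460/530 nm emission ratio fitted upward versus DMSO.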

[9] = Tanguay_ZF_120hpf_MORT_legacy: (Legacy) Oregon State University Tanguay Lab 120 Hour Post-fertilization zebrafish Assay for Mortality (AID 2283633);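 for AC50: fitted as increase in binary mortality versus DMSO negative control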
How it was run: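 Dechorionated Tropical 5D wild-type zebrafish embryos, one per well from 6 hpf, were statically exposed at 28C in the dark until 120 hpf (0.64% DMSO final). Mortality was scored as present/absent by brightfield microscopy, fitted positively versus DMSO.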

[10] = Tanguay_ZF_120hpf_YSE_legacy: (Legacy) Oregon State University Tanguay Lab 120 Hour Post-fertilization zebrafish Assay for Yolk Sac Edema (AID 2283634);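 for AC50: actives raise the incidence of yolk sac edema above the DMSO baseline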
How it was run: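 Tropical 5D wild-type embryos, dechorionated with pronase at 4 hpf, were exposed singly from 6 hpf to 120 hpf under static, sealed, dark conditions at 28C with 0.64% DMSO final. Yolk sac edema was scored present/absent by brightfield microscopy.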

Measured: AC50

Chain of Cellular tumor antigen p53 (Homo sapiens) (P04637 whole entry, looked up): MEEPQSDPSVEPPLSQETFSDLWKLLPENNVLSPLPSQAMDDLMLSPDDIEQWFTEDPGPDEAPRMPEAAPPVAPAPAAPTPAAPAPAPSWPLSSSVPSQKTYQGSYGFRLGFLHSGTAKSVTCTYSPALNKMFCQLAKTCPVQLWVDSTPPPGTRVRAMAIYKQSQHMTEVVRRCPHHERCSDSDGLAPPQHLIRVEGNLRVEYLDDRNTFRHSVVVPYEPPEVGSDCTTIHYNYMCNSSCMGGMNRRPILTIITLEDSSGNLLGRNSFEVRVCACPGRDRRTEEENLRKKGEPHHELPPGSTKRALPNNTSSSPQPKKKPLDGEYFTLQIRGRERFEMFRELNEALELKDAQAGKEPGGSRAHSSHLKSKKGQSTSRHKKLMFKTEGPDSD

CCOC(=O)CC(SP(=S)(OC)OC)C(=O)OCC (stereo not given)
inactive: [1] | [2] | [3] | [4] | [5] | [6] | [7] | [8] | [9]
active: [3] 43.3 µM | [10] 37.4 µM

CON(C)C(=O)Nc1ccc(Cl)c(Cl)c1
inactive: all assays above

CCCC1COC(Cn2cncn2)(c2ccc(Cl)cc2Cl)O1 (stereo not given)
active: [10] 33.9 µM
inactive: all other assays above

N#CC(CCc1ccc(Cl)cc1)(Cn1cncn1)c1ccccc1 (stereo not given)
active: [1] 56 µM | [5] 39.1 µM | [8] 71.5 µM
inactive: all other assays above

CCCCNC(=O)OCC#CI
inactive: [1] | [2] | [3] | [5] | [6] | [7] | [8] | [10]
active: [2] 67 µM | [4] 59.5 µM and 78 µM | [5] 35.9 µM | [6] 78.1 µM | [8] 12.8 µM | [9] 24 µM

CC1=C(C(=O)Nc2ccccc2)SCCO1
active: [9] 40.4 µM
inactive: all other assays above

C=CCC1=C(C)[C@@H](OC(=O)[C@@H]2[C@@H](C=C(C)C)C2(C)C)CC1=O
inactive: all assays above

CC(Oc1ccc(Cl)cc1Cl)C(=O)O (stereo not given)
inactive: all assays above

CNC(=O)ON=CC(C)(C)SC
active: [10] 3.47 µM
inactive: all other assays above

Cc1cc(Cl)ccc1OCC(=O)O
inactive: all assays above

Cc1ccc(-c2c(Cl)nc(C#N)n2S(=O)(=O)N(C)C)cc1
inactive: [3] | [7] | [10]
active: [1] 68.9 µM | [2] 8.72 µM | [4] 12.1 µM | [5] 71.9 µM | [6] 20.1 µM | [8] 17.3 µM | [9] 1.55 µM

C#CCOS(=O)OC1CCCCC1Oc1ccc(C(C)(C)C)cc1 (stereo not given)
active: [2] 2.65 µM and 1.54 µM | [4] 2.53 µM | [5] 70.4 µM
inactive: [1] | [3] | [4] | [5] | [6] | [7] | [8] | [9] | [10]

C=CCC1=C(C)C(OC(=O)C2C(C=C(C)C)C2(C)C)CC1=O (stereo not given)
active: [3] 65.3 µM
inactive: all other assays above

COc1ccc(C(c2ccc(OC)cc2)C(Cl)(Cl)Cl)cc1
inactive: all assays above

CCCCC(CC)COC(=O)c1ccccc1C(=O)OCC(CC)CCCC (stereo not given)
inactive: all assays above

CC1COC(Cn2cncn2)(c2ccc(Oc3ccc(Cl)cc3)cc2Cl)O1 (stereo not given)
inactive: [3] | [7] | [9]
active: [1] 78.7 µM | [2] 21.4 µM | [4] 46.1 µM | [5] 71.1 µM | [6] 66.3 µM | [8] 90.3 µM | [10] 8.51 µM

O=C(Nc1ccccc1)Nc1ccnc(Cl)c1
active: [4] 46.1 µM | [8] 41 µM
inactive: all other assays above

N#Cc1nn(-c2c(Cl)cc(C(F)(F)F)cc2Cl)c(N)c1S(=O)C(F)(F)F (stereo not given)
active: [10] 0.0235 µM
inactive: all other assays above

Oc1ccccc1-c1ccccc1
inactive: all assays above

COC(=O)N(OC)c1ccccc1COc1ccn(-c2ccc(Cl)cc2)n1
active: [2] 1.09 µM | [4] 1.51 µM | [6] 1.9 µM | [8] 1.67 µM | [9] 0.367 µM
inactive: [1] | [3] | [5] | [7] | [10]

CCNc1nc(Cl)nc(NCC)n1
inactive: all assays above

CO/C=C(/C(=O)OC)c1ccccc1Oc1cc(Oc2ccccc2C#N)ncn1
active: [9] 7.48 µM and 1.44 µM | [10] 5.69 µM
inactive: [1] | [2] | [3] | [4] | [5] | [6] | [7] | [8] | [9] | [10]

CN(C)C(=S)SSC(=S)N(C)C
inactive: [1] | [2] | [3] | [4] | [5] | [6] | [7] | [8] | [9] | [10]
active: [2] 33 µM | [4] 29.3 µM | [6] 77 µM

CC(C)Oc1cc(-n2nc(C(C)(C)C)oc2=O)c(Cl)cc1Cl
active: [5] 27.7 µM | [7] 28.5 µM
inactive: [1] | [2] | [3] | [4] | [5] | [6] | [8] | [9] | [10]

Fc1ccc(Oc2ccnc3cc(Cl)cc(Cl)c23)cc1
active: [2] 79.3 µM | [4] 89.1 µM | [6] 88.9 µM | [8] 81.6 µM
inactive: all other assays above

OC(c1ccc(Cl)cc1)(c1cncnc1)c1ccccc1Cl (stereo not given)
inactive: [1] | [2] | [3] | [4] | [5] | [6] | [7] | [9] | [10]
active: [2] 81.5 µM | [8] 63 µM

COc1cnc(OC)n2nc(NS(=O)(=O)c3c(OCC(F)F)cccc3C(F)(F)F)nc12
not listed: [5] | [6] | [10]
inactive: all other assays above

CCOP(=S)(OCC)SCn1c(=O)oc2cc(Cl)ccc21
not listed: [1] | [3]
inactive: all other assays above

N#Cc1cc(Br)c(O)c(Br)c1
active: [2] 40 µM and 56 µM | [4] 57.5 µM and 55.7 µM | [6] 57.3 µM and 72.4 µM | [8] 57.9 µM and 74.3 µM
inactive: [1] | [3] | [5] | [10]

CCCCNC(=O)n1c(NC(=O)OC)nc2ccccc21
inactive: [1] | [5] | [9]
active: [2] 11 µM and 9.55 µM | [4] 15.9 µM and 15.4 µM | [6] 20.5 µM and 12.3 µM | [8] 11.9 µM and 9.73 µM | [10] 52.3 µM

CC(C)(C)c1ccc(CSc2cnn(C(C)(C)C)c(=O)c2Cl)cc1
active: [2] 0.0143 µM | [9] 25.1 µM
not listed: [3] | [5]
inactive: all other assays above

CS/C(C)=N/OC(=O)N(C)SN(C)C(=O)O/N=C(\C)SC
not listed: [1] | [3] | [5]
inactive: all other assays above

CCOc1cc(Oc2ccc(C(F)(F)F)cc2Cl)ccc1[N+](=O)[O-]
not listed: [6]
inactive: all other assays above

CCON=C(CC)C1=C(O)CC(c2c(C)cc(C)cc2C)CC1=O (stereo not given)
inactive: all assays above

CCOC(=O)C(Cl)Cc1cc(-n2nc(C)n(C(F)F)c2=O)c(F)cc1Cl (stereo not given)
active: [10] 1.27 µM
inactive: [2] | [5] | [7] | [8] | [9]

COP(N)(=O)SC (stereo not given)
not listed: [2] | [5] | [8]
inactive: all other assays above

O=C(O)c1nc(Cl)ccc1Cl
not listed: [8]
inactive: all other assays above

C=CC1(C)OC(=O)N(c2cc(Cl)cc(Cl)c2)C1=O (stereo not given)
not listed: [3]
inactive: all other assays above
